This is an account of results in PubChem BioAssay (NCATS).

For test [1], the target named is Aldehyde dehydrogenase, mitochondrial (Homo sapiens) (UniProt P05091). In words: qHTS for Inhibitors of the Aldehyde Dehydrogenase Family (ALDH2) Confirmatory screens (AID 2061303; active means well fitted inhibition curve with a large enough effect; title and protocol of this record describe different tests; further: nearly all actives have a fitted effect of over 45% in size; further: potency means the concentration at half of the fitted maximal effect; on activity change, negative = inhibition: on the % scale 0 is the no-effect control and ±100 the full control effect). (qHTS replaces the single test concentration by a dilution series.)
A short description of test [2]: qHTS for Inhibitors of the Aldehyde Dehydrogenase Family (ALDH1A2, ALDH1A3, ALDH2, ALDH3A1) (AID 2061307). Further: nearly all actives have a fitted effect of over 50% in size. On Potency: test system not described further here; potency means the concentration at half of the fitted maximal effect. On activity change, negative = inhibition: on the % scale 0 is the no-effect control and ±100 the full control effect.
The target of test [3] is Aldehyde dehydrogenase, mitochondrial (Homo sapiens) (UniProt P05091). In words: qHTS for Inhibitors of the Aldehyde Dehydrogenase Family (ALDH2) Primary screen (AID 2061308). Further: nearly all actives have a fitted effect of over 55% in size. Further: potency means the concentration at half of the fitted maximal effect.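 On activity change, negative = inhibition: plate controls were vehicle for no effect and reference inhibitor for full effect.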
In test [4] the target is Retinaldehyde dehydrogenase 3 (Homo sapiens) (UniProt P47895). In words: qHTS for Inhibitors of the Aldehyde Dehydrogenase Family (ALDH1A3) Confirmatory screens (AID 2061311). Further: nearly all actives have a fitted effect of over 60% in size. Further: potency means the concentration at half of the fitted maximal effect. On activity change, negative = inhibition: on the % scale 0 is the no-effect control and ±100 the full control effect.
The target of test [5] is Retinal dehydrogenase 2 (Homo sapiens) (UniProt O94788). In words: qHTS for Inhibitors of the Aldehyde Dehydrogenase Family (ALDH1A2) Confirmation screens (AID 2061314). Further: nearly all actives have a fitted effect of over 65% in size. Further: potency means the concentration at half of the fitted maximal effect.
The target of test [6] is Retinaldehyde dehydrogenase 3 (Homo sapiens) (UniProt P47895). In words: qHTS for Inhibitors of the Aldehyde Dehydrogenase Family (ALDH1A3) Primary screen (AID 2061315).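 Further: plate controls were DMSO vehicle for no effect and reference inhibitor for full effect.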
The target in test [7] is Aldehyde dehydrogenase 1A1 (Homo sapiens) (UniProt P00352). In words: qHTS for Inhibitors of the Aldehyde Dehydrogenase Family (ALDH1A1) Confirmatory screens (AID 2061316). Further: nearly all actives have a fitted effect of over 65% in size. Further: potency means the concentration at half of the fitted maximal effect. On activity change, negative = inhibition: on the % scale 0 is the no-effect control and ±100 the full control effect.
Test [8] can be described thus: BET inhibitor-based combinations targeting novel dependencies in MECOM-rearranged (r) AML: SET-2 cell line (AID 2202231).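 Further: plate controls were DMSO treated cells for no effect and wells without cells for full effect; nearly all actives have a fitted effect of over 35% in size.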 Particulars: SET-2 AML cells viability, CellTiter-Glo luminescence, 48 h; viability: stronger effect = lower value, series mostly up to about 46 µM. The procedure, abridged: (§1)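 AML cell lines seeded at 500 cells/well, treated with 11-point dose curves for 48 h. Viability by CellTiter-Glo luminescence, normalised to DMSO and empty wells; activity expressed as AUC and per-cell-line Z-transformed AUC.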
(In general: In ATP-based viability assays light output follows the ATP content of the culture.)

The nature of test [9]: BET inhibitor-based combinations targeting novel dependencies in MECOM-rearranged (r) AML: OCI-AML3 cell line (AID 2202232).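 Further: series mostly up to about 46 µM; plate controls were DMSO vehicle wells for no effect and wells without cells for full effect; nearly all actives have a fitted effect of over 35% in size.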 The note with it: Potency: OCI-AML3 viability. The procedure, abridged:
as §1

Test [10] is described as follows: BET inhibitor-based combinations targeting novel dependencies in MECOM-rearranged (r) AML: UCSD-AML1 cell line (AID 2202235).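 Further: series mostly up to about 46 µM; plate controls were DMSO vehicle wells for no effect and blank wells for full effect; nearly all actives have a fitted effect of over 40% in size.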 The procedure, abridged:
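Cells at 500/well were exposed for 48 hr to MIPE v5.0 drugs as 11-point dose curves. Viability was read by CellTiter-Glo luminescence and normalized to DMSO and empty-well controls. Activity was expressed as AUC and per-cell-line Z-AUC.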

Test [11] can be described thus: BET inhibitor-based combinations targeting novel dependencies in MECOM-rearranged (r) AML: AML-191 cell line (AID 2202236;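 further: plate controls were vehicle wells for no effect and wells without cells for full effect; nearly all actives have a fitted effect of over 35% in size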). The procedure, abridged:
as §1

The nature of test [12]: BET inhibitor-based combinations targeting novel dependencies in MECOM-rearranged (r) AML: AML-194 cell line (AID 2202237;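 further: plate controls were vehicle wells for no effect and wells without cells for full effect; nearly all actives have a fitted effect of over 40% in size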). Put shortly: as §1

Inconclusive results are not listed. Unmarked numbers belong to inactive results. Calls of active or inactive are those of the source. Unless noted, the call rests on the fitted dose curve; in most records, active means well fitted curve in the direction sought with a large enough effect; inconclusive means small, poorly fitted or top-dose-only effect, or another doubt; inactive means no such curve, though single readings can be large; an effect the other way counts as inactive or inconclusive.

Regarding `Cc1cccc2c(C(=O)O)cc(Cl)nc12`, the Potency result in [1], in test [2], in test [3], in test [4], in test [5] and in [6] was “inactive” each time. Further, in [7], the Potency entry is “inactive”.

For the compound `Cc1cc(C)nc(NC(=S)N2CCN(c3ccc4ccccc4c3)CC2)c1`, the Potency was 11.3 µM (active) in test [1]; 3.55 µM (active) in test [2]; 11.2 µM (active) in test [3]; 7.12 µM (active) in test [4]; 12.7 µM (active) in test [5]; 2.83 µM (active) in test [7].

Consider `Cc1ccc(S(=O)(=O)NC(N)=NCCC[C@@H](NC(=O)CNC(=O)c2ccccc2)C(=O)Nc2cc(C(F)(F)F)ccc2Cl)cc1`, for which the Potency entry in test [1], in test [2], in test [3], in test [4], in [5] and in [6] was “inactive” in each case. In [7], the Potency result was “inactive”.

For `Cn1ncc(-c2nnc(-c3ccccc3)n2CCCn2ccnc2)c1N`, the Potency entry in [1], in test [2], in test [3], in test [4], in test [5] and in [6] was “inactive” each time. The Potency result in test [7] was “inactive”.

On to `O=C(NC1CCCc2c1cnn2-c1ccc(F)cc1F)c1ccccn1` (stereo not drawn), for which the Potency entry in [1], in [2], in test [3], in test [4], in test [5] and in test [6] was “inactive” in each case. The Potency result in test [7] was “inactive”.

The term viability denotes a read-out of living cells in per cent, often relative to untreated cells. For the compound `CC(=O)NCCC(=O)N[C@@H](CCC(N)=O)C(=O)N[C@@H](CO)C(=O)N[C@@H](CCC(N)=O)C(=O)N[C@@H](CCC(N)=O)C(=O)N[C@H](C(=O)N[C@@H](Cc1ccccc1)C(=O)N[C@]1(C)CCCCCCC=CCCC[C@@](C)(C(=O)N[C@@H](CCC(N)=O)C(=O)N[C@@H](CC(N)=O)C(N)=O)NC(=O)[C@H](CC(C)C)NC(=O)[C@H](CC(C)C)NC(=O)[C@@H](CCCNC(=N)N)NC(=O)[C@H](Cc2c[nH]c3ccccc23)NC(=O)[C@H](CC(C)C)NC(=O)[C@H](CC(N)=O)NC1=O)[C@H](C)O`, the Potency entry in test [1], in test [2], in [3], in test [4], in test [5] and in [6] was “inactive” in each case. Further, the Potency entry in test [7], in [9], in test [10], in test [11] and in [12] was “inactive” each time. Moreover, the viability in test [8] is 109%.

As to `CC(C)c1ccccc1-c1ncc(F)c(NC(C)(C)c2ccc(-c3cccnc3)cc2)n1`, the Potency entry in [1], in [2], in [3], in test [4], in [5] and in test [6] was “inactive” throughout. For the same compound, in test [7], the Potency entry was “inactive”.

Turning to `C=CCNc1oc(-c2cccs2)nc1C#N`, the Potency result in test [1], in test [2], in test [3], in test [4], in test [5] and in test [6] was “inactive” each time. The Potency result in [7] was “inactive”.

For the compound `Cc1ccc(-c2cc(C(=O)N3CCCCC3)c3ccccc3n2)cc1C`, the Potency entry in test [1], in test [2], in test [3], in test [4], in test [5] and in test [6] was “inactive” each time. The Potency result in test [7] is “inactive”.

Consider `CC(=O)N(C(C)=O)n1c(C)nc2sc3c(c2c1=O)CCNC3`, for which the Potency entry in [1], in test [2], in test [3], in test [4], in [5] and in test [6] was “inactive” throughout. Moreover, the Potency entry in [7] was “inactive”.

In the case of `O=C(C1CCN(c2nc(-c3ccc(Br)cc3)cs2)CC1)N1CCOCC1`, the Potency entry in test [1], in test [3], in test [4], in test [5], in test [6] and in test [7] was “inactive” throughout. Besides, the Potency in test [2] was 11.3 µM (active).

On to `NC(=O)c1ccc(C[C@H](C(=O)O)N2C(=O)c3ccc(C(=O)O)cc3C2=O)cc1`, for which the Potency entry in test [1], in [2], in [3], in [4], in test [5] and in test [6] was “inactive” throughout. Besides, in [7], the Potency entry was “inactive”.

As for `O=C1Nc2ccccc2/C1=C\c1cc(F)c(O)c(F)c1`, the Potency result in [1] and in test [2] was “inactive” in each case. Besides, the Potency in [3] was 1.12 µM (active); in test [4], 3.16 µM (active); in [5], 5.62 µM (active); in test [7] it was 8.96 µM (active).

Consider `Fc1cc(Nc2nc(-c3ccncc3)nc3ccccc23)ccc1N1CCCCC1`, for which the Potency result in test [1], in test [2], in test [3] and in [6] was “inactive” throughout. Besides, the Potency in test [4] was 11.3 µM (active); in test [5] it was 0.712 µM (active); in [7], 3.57 µM (active).

In the case of `Cc1cc2c(s1)c1cnn(Cc3c(Cl)ccc(C)c3F)c(=O)c1n2C`, the Potency entry in [1], in [2], in test [3], in [4], in test [5] and in test [6] was “inactive” throughout. The Potency entry in test [7] is “inactive”.

In the case of `CC(C)(C)OC(=O)N1CCN(c2ccc(NCc3cnc(-c4ccc(C#N)cc4)o3)cc2)CC1`, the Potency was 0.4 µM (active) in test [1], 0.252 µM (active) in test [2] and 0.316 µM (active) in test [3]. The Potency entry in test [4], in test [5], in test [6] and in [7] was “inactive” throughout.

Take `COc1ccc(C2Nc3ccccc3C(=O)N2CCO)cc1COc1ccc(NC(C)=O)cc1` (stereo not drawn): the Potency is 2 µM (active) in test [1]; 3.18 µM (active) in test [2]; 10 µM (active) in test [4]; 14.2 µM (active) in test [5]; 22.5 µM (active) in test [7]. Moreover, the Potency result in test [3] and in test [6] was “inactive” each time.

For the compound `O=C1[C@@H]2[C@H]3CC[C@H](C3)[C@@H]2C(=O)N1CCCCN1CCN(c2ncccn2)CC1`, the Potency entry in [1], in test [2], in [3], in [5] and in test [6] was “inactive” in each case. For the same compound, the activity change, negative = inhibition in [4] was -14.2% [at 0.022 µM]. Besides, the Potency in test [7] was 2.52 µM (active).

Take `C=C1CC[C@@H]2[C@](C)(CO)[C@H](O)CC[C@@]2(C)[C@@H]1CC(=O)C1=CCOC1=O`: the Potency entry in test [1], in test [2], in test [3], in test [4], in test [5] and in test [7] was “inactive” in each case.

Turning to `C[C@@](Cc1ccccc1)(C(=O)O)N1C(=O)c2ccc(C(=O)O)cc2C1=O`, the Potency result in [1], in test [2], in [3], in [4], in [5] and in test [6] was “inactive” throughout. Also, the Potency result in [7] was “inactive”.

`COc1ccc(C2=Nn3c(nnc3-c3cc(OC)ccc3OC)SC2)c(OC)c1`: the Potency result in test [1], in test [3], in test [4], in test [5] and in [6] was “inactive” throughout. In addition, the results for the Potency in test [2] and in [7] were 17.9 µM (active) and 6.34 µM (active), respectively.

With `Cc1ccc(C[C@@H](NS(=O)(=O)c2ccc(C(=O)O)cc2)C(=O)O)cc1`, the Potency result in test [1], in [2], in test [3], in test [4], in test [5] and in test [6] was “inactive” each time. In addition, the Potency result in [7] is “inactive”.

For `O=C(O)c1ccc(S(=O)(=O)N[C@H](Cc2ccccc2)C(=O)O)cc1`, the Potency result in test [1], in [2], in test [3], in test [4], in [5] and in [6] was “inactive” throughout. For the same compound, the Potency entry in test [7] was “inactive”.
